Data: PubChem BioAssay AID588591 (National Center for Advancing Translational Sciences (NCATS), 2011)
In all, about 390,000 compounds went through this assay and about 4,700 (1.2%) were called active. Where a call stands in place of a potency, no number is given. Inconclusive results (about 4%) are left out. Calls follow the shape of the dose curve; as a rule, active = well fitted inhibition curve with a large enough effect; inconclusive = small, poorly fitted or top-dose-only effect, or another doubt; inactive = no such curve, though single readings can be large or run the other way. Only a selection was taken, and actives are over-represented in it overall.

These compounds were tested against DNA polymerase eta (Homo sapiens) (UniProt Q9Y253) (assay: qHTS for Inhibitors of Polymerase Eta). Conditions: recombinant Pol eta, fluorescent DNA replication assay; series mostly up to 114 µM.
How it was run: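 Pol eta (10 nM) was preincubated with compounds for 15 min at room temperature, after which fluorescent replication substrate (50 nM final) was added to start the reaction. Fluorescence was read kinetically at 0 and 10 min.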
Potency is read from the fitted curve at half-maximal effect.

Sequence of DNA polymerase eta (Homo sapiens) (Q9Y253 whole entry, looked up): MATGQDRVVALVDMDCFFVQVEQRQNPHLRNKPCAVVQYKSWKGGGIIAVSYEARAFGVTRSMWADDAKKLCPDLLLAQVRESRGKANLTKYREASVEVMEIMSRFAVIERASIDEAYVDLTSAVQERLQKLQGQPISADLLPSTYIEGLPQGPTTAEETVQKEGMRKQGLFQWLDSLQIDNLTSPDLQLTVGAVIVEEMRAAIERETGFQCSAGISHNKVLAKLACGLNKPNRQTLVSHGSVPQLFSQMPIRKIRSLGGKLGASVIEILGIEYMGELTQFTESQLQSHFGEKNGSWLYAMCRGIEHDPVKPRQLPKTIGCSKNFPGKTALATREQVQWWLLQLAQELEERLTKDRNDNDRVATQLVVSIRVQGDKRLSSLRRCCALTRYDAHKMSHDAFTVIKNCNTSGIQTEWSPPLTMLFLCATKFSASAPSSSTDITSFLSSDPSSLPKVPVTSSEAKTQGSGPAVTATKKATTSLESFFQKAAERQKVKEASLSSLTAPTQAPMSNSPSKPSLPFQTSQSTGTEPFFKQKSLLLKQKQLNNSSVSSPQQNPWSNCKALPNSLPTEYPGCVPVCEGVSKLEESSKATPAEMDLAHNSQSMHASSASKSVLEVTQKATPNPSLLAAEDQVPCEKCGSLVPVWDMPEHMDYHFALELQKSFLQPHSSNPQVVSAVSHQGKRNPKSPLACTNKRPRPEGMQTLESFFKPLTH

Row | Compound | Potency
1 | O=C(Nc1cc(C(F)(F)F)ccc1Cl)c1nc2ccccc2nc1N1CCCCC1 | inactive
2 | CCOC(=O)N1CCc2c(sc3c2c(=O)n(Cc2ccccc2)c(=O)n3CC(=O)Nc2cccc(C)c2)C1 | inactive
3 | CCOC(=O)Cc1csc(NC(=O)COc2ccc3c(C)cc(=O)oc3c2)n1 | 31.6 µM (active)
4 | CCCN(C(=O)Cn1ncc2c([nH]c3ccc(C)cc32)c1=O)c1ccccc1C | inactive
5 | CC(=O)c1cccc(Nc2ccc3cc(S(=O)(=O)N4CCC(C)CC4)ccc3n2)c1 | inactive
6 | CCCCN(C)c1nnc(NC(=O)Nc2ccc(Br)c(C)c2)s1 | inactive
7 | CCC1(C)CC(=O)NC1=O (stereo unspecified) | inactive
8 | Cc1ccc(N(Cc2cc(=O)[nH]c3ccccc23)C(=O)CCl)cc1 | 56.2 µM (active)
9 | CCN(CC)S(=O)(=O)c1cc(C(=O)Nc2ccccn2)ccc1C | inactive
10 | COc1ccc2cc(-c3nc(Cl)c4c5c(sc4n3)CC(C)CC5)c(=O)oc2c1 (stereo unspecified) | inactive
11 | COc1ccccc1CNCc1ccc(C(=O)O)s1 | inactive
12 | CCc1ccc(S(=O)(=O)Nc2cc3c(C(=O)OCc4ccccc4)c(C)oc3c3ccccc23)cc1 | inactive
13 | Cc1cc(=O)[nH]c(SCc2ccc(Cl)cc2)n1 | inactive
14 | Cc1ccc(N2CC(NC(=O)Cc3cccs3)CC2=O)cc1 (stereo unspecified) | inactive
15 | CCN(CC)c1ccc(NC(=O)CN2CCN(CC(=O)Nc3ccc(Cl)cc3)CC2)cc1 | inactive
16 | O=C(CCNC(=O)c1ccccc1)NN=Cc1ccc(Br)o1 | 56.2 µM (active)
17 | Nc1ccc2nc3c(=O)[nH]c(=S)[nH]c3nc2c1 | 1.12 µM (active)
18 | COc1cccc2c1cc1c(=O)n(CC(=O)N3CCN(c4ccccc4)CC3)nc(C)n12 | inactive
19 | CCOC(=O)c1cc(OC(=O)c2ccccc2Cl)n(-c2ccccc2)n1 | inactive
20 | COc1ccc(S(=O)(=O)Nc2cc3c(C(=O)OC(C)C)c(C)oc3c3ccccc23)cc1 | inactive
21 | CCOC(=O)c1ccc(NC(=O)CCn2cnnn2)cc1 | inactive

Row | Compound | Potency
22 | O=C(CCc1ccccc1)NCCc1cccs1 | inactive
23 | O=C(CSc1cn(CC(=O)N2CCOCC2)c2ccccc12)Nc1ccccc1 | inactive
24 | Cn1nnnc1SCc1cc(=O)[nH]c2ccccc12 | inactive
25 | C/C=C(\C)C(=O)N1CC2(CC(c3cccc(NC(=O)CCCCC)c3)=NO2)C[C@@H]1C(N)=O (stereo partly specified) | inactive
26 | CCOc1ccc2nc(N3CCCC(C(=O)Nc4cc(C)ccc4C)C3)sc2c1 (stereo unspecified) | inactive
27 | Cc1noc(C)c1NC(=O)Nc1ccc2c(c1)C(=O)N([C@H](C)CO)C[C@H](C)[C@@H](CN(C)C(=O)Nc1ccc(C(F)(F)F)cc1)O2 | inactive
28 | COc1ccc(OC)c(NC(=O)/C=C/c2ccc(C)o2)c1 | inactive
29 | Clc1ccccc1CSc1nnc(-c2ccco2)c(-c2ccco2)n1 | 25.1 µM (active)
30 | CC(C)C(=O)Nc1nc2c(s1)CC(C(C)(C)C)CC2 (stereo unspecified) | inactive
31 | Cc1ccccc1CNC(=O)C(=O)NCC(c1cccs1)S(=O)(=O)c1cccs1 (stereo unspecified) | inactive
32 | COCCn1c(CCC(=O)Nc2cc(C)ccc2C)nc2cccnc21 | inactive
33 | Cc1ccccc1N1CC(C(=O)Nc2nnc(SCCC3OCCO3)s2)CC1=O (stereo unspecified) | 20 µM (active)
34 | CCCOc1ccc(C2c3c(-c4ccccc4O)n[nH]c3C(=O)N2Cc2cccnc2)cc1 (stereo unspecified) | inactive
35 | O=C1COc2c1ccc(O)c2O | 22.4 µM (active)
36 | CC(=O)Nc1cc(C(=O)NCc2ccc(F)cc2)ccc1Sc1ccc(F)cc1 | inactive
37 | Cc1ccccc1CNC(=O)CSc1nnc(C)c2c(C)n(-c3ccccc3)nc12 | inactive
38 | CS(=O)(=O)C1=NN2C(=N)/C(=C\c3ccc(OCCOc4ccccc4)cc3)C(=O)N=C2S1 | 44.7 µM (active)
39 | CCCCCn1c(CCCNC(=O)c2ccccc2OC)nc2ccccc21 | inactive
40 | CCc1ccc(S(=O)(=O)c2nnn3c2nc(NCc2ccccc2OC)c2cc(Cl)ccc23)cc1 | inactive
41 | O=c1c2ccccc2n(Cc2cccc(Cl)c2)c(=O)n1Cc1ccccc1 | inactive
42 | Cc1ccc(CNC(=O)CCc2c(C)nc3nc(CNC(=O)OC(C)(C)C)nn3c2C)cc1 | inactive

Row | Compound | Potency
43 | COC1=C/C(=C/c2c(N)n3nc(CC(=O)N4CCOCC4)sc3nc2=O)C=CC1=O | 44.7 µM (active)
44 | Cc1ccc(CN(C(=O)c2ccccc2[N+](=O)[O-])c2ccccn2)cc1 | inactive
45 | O=S(=O)(Nc1ccc2[nH]ncc2c1)c1ccccc1Cl | inactive
46 | O=C(NCc1ccccc1)C1=C[C@@H](c2ccccc2)C[C@@H](OCCCCO)O1 | inactive
47 | CC(C)CCNC(=O)CSc1nc2ccccc2nc1Cc1ccc(Cl)cc1 | inactive
48 | O=C(O)c1ccc(Nc2nc(-c3ccccc3)c3cc(Br)ccc3n2)cc1 | inactive
49 | COc1ccc(Cc2nnc(NC(=O)Cc3cccs3)s2)cc1 | 1 µM (active)
50 | O=C(Nc1ccc(F)cc1)c1cc2c(s1)CCCC2 | inactive
51 | O=C(CCc1nc2sc3c(c2c(=O)[nH]1)CCCC3)NCC(=O)Nc1ccccc1Br | 8.91 µM (active)
52 | CC(C)c1c(O)nc(SCCOc2ccc(Cl)cc2)[nH]c1=O | inactive
53 | COC(=O)c1ccc(Cn2c(SCC(=O)N(C)c3ccccc3)nc3ccccc32)cc1 | inactive
54 | COc1ccccc1CNS(=O)(=O)c1cc(Br)cc2c1N(C(C)=O)C(C)C2 (stereo unspecified) | inactive
55 | COc1ccc(NC(=O)CCNS(=O)(=O)c2ccc3c(c2)CCCC(=O)N3)cc1Cl | inactive
56 | COc1cccc(NC(=O)C(=O)NCC(c2ccc3c(c2)OCO3)N2CCN(C)CC2)c1 (stereo unspecified) | inactive
57 | CCOc1cccc(CC(=O)N2CCc3c([nH]c4ccccc34)C2c2ccc(F)cc2)c1OCC (stereo unspecified) | inactive
58 | O=C(NCc1ccco1)c1cnn2c(C(F)(F)F)cc(-c3ccco3)nc12 | inactive
59 | CC(=O)c1ccc(N2CCN(C3C(=O)c4ccccc4N3C(C)=O)CC2)cc1 (stereo unspecified) | inactive
60 | CCc1nn(CC(=O)NCC(C)c2ccccc2)c(=O)c2cc3occc3n12 (stereo unspecified) | inactive
61 | Cc1oc2ccc(O)c(CN3CCCCC3)c2c1C(=O)Nc1cccc(C(F)(F)F)c1 | inactive
